# Experimental data reported in PubChem BioAssay AID2284144 (EPA ToxCast).
# Activity calls are given as the source filed them. Rule for the calls: active = hit-call score of the fitted dose curve at least 0.9, where 1 is the maximum; inactive = score below 0.9.
# Target: human Adrenoceptor alpha2C Antagonism, ADRA2C (gene 152) (UniProt P18825)
# Experiment: ERF_TW_GPCR_hADRA2C: Eurofins (ERF) G Protein-Coupled Receptor (GPCR) Radioligand Binding LeadHunter Assay for human Adrenoceptor alpha2C Antagonism
# Method: ERF_TW_GPCR_hADRA2C is a biochemical, single-readout assay that uses extracted gene-proteins in a cell-free assay. Measurements were taken 1 hour after chemical dosing in a 96-well plate. See alpha2C Human Adrenoceptor GPCR Binding (Antagonist Radioligand) Assay, Panlabs.ERF_TW_GPCR_hADRA2C is an assay component calculated from the ERF_TW_GPCR_hADRA2C assay. It is designed to measure radioligand binding using a type of binding reporter as detected by scintillation counting with radiometry technology.Data from the assay component ERF_TW_GPCR_hADRA2C was analyzed at the assay endpoint, ERF_TW_GPCR_hADRA2C, in the positive analysis fitting direction relative to DMSO as the negative control and baseline of activity. Using a type of binding reporter, loss-of-signal activity can be used to understand changes in radioligand binding as they relate to gene ADRA2C. To generalize the intended target to other relatable targets, this assay endpoint is annotated to the gpcr intended target family, where the subfamily is adrenoceptor.
# Human recombinant adrenergic alpha2C receptor expressed in CHO-K1 cells are used in modified Tris-HCl buffer pH 7.4. A 2 ug aliquot of membrane is incubated with 0.5 nM [3H]Rauwolscine for 60 minutes at 25C. […] Membranes are filtered and washed, the filters are then counted to determine [3H]Rauwolscine specifically bound. […]
# Chain of human Adrenoceptor alpha2C Antagonism, ADRA2C (gene 152) (P18825 whole entry, looked up): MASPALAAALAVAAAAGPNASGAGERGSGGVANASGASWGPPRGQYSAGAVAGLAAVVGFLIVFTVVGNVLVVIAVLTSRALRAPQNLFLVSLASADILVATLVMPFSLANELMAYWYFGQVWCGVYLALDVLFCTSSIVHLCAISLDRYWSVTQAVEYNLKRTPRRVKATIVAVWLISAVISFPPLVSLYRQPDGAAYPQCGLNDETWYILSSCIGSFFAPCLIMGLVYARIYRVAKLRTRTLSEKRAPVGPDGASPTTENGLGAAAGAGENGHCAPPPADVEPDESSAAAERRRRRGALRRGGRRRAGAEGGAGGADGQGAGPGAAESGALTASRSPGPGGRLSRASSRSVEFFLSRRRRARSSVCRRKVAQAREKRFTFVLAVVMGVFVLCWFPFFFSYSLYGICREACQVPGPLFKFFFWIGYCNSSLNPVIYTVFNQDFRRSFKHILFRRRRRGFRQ
row,Structure (SMILES),AC50
1,O=C(/C=C/c1ccc(O)cc1)CC(=O)/C=C/c1ccc(O)cc1,602 nM (active)
